Source: PubChem BioAssay
Calls of active or inactive are those of the source.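 Rule for the calls, unless noted: active = thallium flux through the channel raised or lowered by more than 3 SD from vehicle-only wells, actives on both sides; inactive = the rest.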

Assays:
[1] = liver-stage malaria parasite growth inhibition, primary screen, cell-based, HepG2, luciferase luminescence, HepG2 viability (AID 624349; in the data active = parasite load remaining mostly below about 12%, no sharp cut-off; inactive = mostly above about 10%;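 note: 100% = mean of DMSO negative control wells on the same plate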); details: P. berghei liver stage in HepG2, luciferase luminescence, concentration not given here; parasite load remaining: stronger effect = lower value; viability: measured here: HepG2 viability without parasites
[2] = Cy5 fluorescence interference with SSB-bound oligo, artefact control for HCV NS3 helicase inhibitor project, biochemical, NIH Clinical Collection, E. coli SSB (AID 743268; call rule not given here)
[3] = tested on: Hepatitis C virus NS3 helicase; assay: HCV NS3 helicase inhibitors, primary screen, biochemical, fluorescence polarization, NIH Clinical Collection (AID 743270; call rule not given here); details: NS3 helicase binding to Cy5-dT15 DNA, stronger effect = higher value, concentration not given here
[4] = target: Single-stranded DNA-binding protein (Escherichia coli (strain K12)) (UniProt P0AGE0); assay: E. coli SSB displacement from DNA, counter-screen for HCV NS3 helicase inhibitor project, biochemical, fluorescence polarization, NIH Clinical Collection (AID 743271; in the data active = inhibition above about 28%); details: stronger effect = higher value, concentration not given here
[5] = fluorescence interference in NS3h assay format, artefact control for HCV NS3 helicase inhibitor project, biochemical, NIH Clinical Collection (AID 743272; call rule not given here;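 note: HCV NS3 helicase with a Cy5 labelled single stranded DNA probe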); details: fluorescence interference counterscreen, stronger effect = lower value
[6] = modulation of C. elegans fzo-1 (AID 1259413; call rule not given here;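 note: fzo-1 mutant C. elegans worms in liquid wells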); details: C. elegans fzo-1 modulator screen, mean read-out; stronger effect = higher value
[7] = sensitizers of A549 cells to miR-34 induction, primary screen, imaging, A549 dox-inducible miR-34, nuclei and caspase counts (AID 1347080;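 active = compounds whose cell count with miR-34 switched on is under 0.7 times the count with it off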); details: A549 miR-34 inducible, Hoechst nuclei count, 48 h
F380Y = assay: modulators of BK channel variants, profiling panel, selectivity assay, cell-based, U2OS BacMam, thallium flux, beta subunits (AID 1259406); details: at 30 µM;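 note: initial slope of Thallos dye fluorescence rise after thallium is added; log ratio against the mean of 0.3% DMSO vehicle wells on the same plate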
F380Y/beta1 = assay: as above; details: at 30 µM
F380Y/beta2Delta = assay: as above; details: at 30 µM
F380Y/beta4 = assay: as above; details: at 30 µM
[8] = target: Calcium-activated potassium channel subunit alpha-1 (Homo sapiens) + Leucine-rich repeat-containing protein 26 (Homo sapiens) (UniProt Q12791+Q2I0M4); assay: as above; details: F380Y/Slo1WT/gamma1, at 30 µM
Calcium-activated potassium channel subunit alpha-1 (Homo sapiens) + Leucine-rich repeat-containing protein 26 (Homo sapiens), sequence (Q2I0M4 whole entry, looked up, one chain of several): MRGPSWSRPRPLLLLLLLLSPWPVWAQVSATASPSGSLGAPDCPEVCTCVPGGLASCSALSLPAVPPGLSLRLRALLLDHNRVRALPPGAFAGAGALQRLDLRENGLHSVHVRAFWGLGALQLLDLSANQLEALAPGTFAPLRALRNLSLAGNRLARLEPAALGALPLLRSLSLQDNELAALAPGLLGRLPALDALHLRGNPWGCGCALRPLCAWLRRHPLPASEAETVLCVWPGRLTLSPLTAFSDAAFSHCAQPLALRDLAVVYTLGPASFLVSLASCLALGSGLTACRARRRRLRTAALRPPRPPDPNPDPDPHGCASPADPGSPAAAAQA

R275C = assay: as above; details: at 30 µM
R275C/beta1 = assay: as above; details: at 30 µM
R275C/beta2Delta = assay: as above; details: at 30 µM
R275C/beta4 = assay: as above; details: at 30 µM
R275C/Slo1WT/beta2 = assay: as above; details: at 30 µM
[9] = stronger effect = lower value, cell number ratio, induced over uninduced
[10] = measured here: relative caspase fold change +Dox/-Dox
[11] = measured here: total cells with miR-34 induction, stronger effect = lower value
[12] = measured here: total cells without miR-34 induction

CC(=O)CCCCn1cnc2c1c(=O)n(C)c(=O)n2C
91.8%: viability [1]
inactive: parasite load remaining [1] 108% | fluorescence ratio [2] 1.04 | inhibition [3] -0.4% | inhibition [4] -0.1% | fluorescence ratio [5] 0.95 | mean signal [6] 257 | fold change [7, 9] 0.919 | log fold change Tl+ flux (F380Y) -0.0664 | log fold change Tl+ flux (F380Y/beta1) -0.015 | log fold change Tl+ flux (F380Y/beta2Delta) -0.0429 | log fold change Tl+ flux (F380Y/beta4) -0.0419 | log fold change Tl+ flux [8] 0.0418 | log fold change Tl+ flux (R275C) -0.00612 | log fold change Tl+ flux (R275C/beta1) -0.0249 | log fold change Tl+ flux (R275C/beta2Delta) 0.0157 | log fold change Tl+ flux (R275C/beta4) -0.0496 | log fold change Tl+ flux (R275C/Slo1WT/beta2) -0.0588
1.72: fold change [7, 10]
10500: cell count [7, 12]
9610: cell count [7, 11]

O=C1c2c(O)cc(O)cc2O[C@H](c2ccc(O)c(O)c2)[C@H]1O
91%: viability [1]
inactive: parasite load remaining [1] 112% | fluorescence ratio [2] 0.99 | inhibition [3] 1.19% | inhibition [4] -1.64% | fluorescence ratio [5] 0.99 | mean signal [6] 241 | log fold change Tl+ flux (F380Y) 0.0483 | log fold change Tl+ flux (F380Y/beta1) -0.0233 | log fold change Tl+ flux (F380Y/beta2Delta) 0.00163 | log fold change Tl+ flux (F380Y/beta4) 0.00589 | log fold change Tl+ flux [8] 0.0266 | log fold change Tl+ flux (R275C) -0.0716 | log fold change Tl+ flux (R275C/beta1) -0.00477 | log fold change Tl+ flux (R275C/beta2Delta) 0.0423 | log fold change Tl+ flux (R275C/beta4) 0.0387 | log fold change Tl+ flux (R275C/Slo1WT/beta2) -0.0121

CC(=O)C1(O)CCC2C3CC(C)C4=CC(=O)C=CC4(C)C3(F)C(O)CC21C (stereo not given)
93.8%: viability [1]
inactive: parasite load remaining [1] 94.8% | fluorescence ratio [2] 1.07 | inhibition [3] -0.45% | inhibition [4] -0.48% | fluorescence ratio [5] 1 | mean signal [6] 265 | fold change [7, 9] 0.925 | log fold change Tl+ flux (F380Y) -0.0303 | log fold change Tl+ flux (F380Y/beta1) 0.0429 | log fold change Tl+ flux (F380Y/beta2Delta) -0.0137 | log fold change Tl+ flux (F380Y/beta4) -0.0225 | log fold change Tl+ flux [8] -0.014 | log fold change Tl+ flux (R275C) -0.0154 | log fold change Tl+ flux (R275C/beta1) 0.00875 | log fold change Tl+ flux (R275C/beta2Delta) -0.0161 | log fold change Tl+ flux (R275C/beta4) 0.055 | log fold change Tl+ flux (R275C/Slo1WT/beta2) 0.00372
7970: cell count [7, 11]
2.07: fold change [7, 10]
8610: cell count [7, 12]

CN(C)C1C(=O)C(C(N)=O)=C(O)C2(O)C(=O)C3=C(O)c4c(O)ccc(Cl)c4C(O)C3CC12 (stereo not given)
active: log fold change Tl+ flux (R275C/beta2Delta) -0.203
1.22: fold change [7, 10]
5650: cell count [7, 12]
103%: viability [1]
inactive: parasite load remaining [1] 84.6% | fluorescence ratio [2] 1.05 | inhibition [3] -11.4% | inhibition [4] -1.24% | fluorescence ratio [5] 0.84 | mean signal [6] 261 | fold change [7, 9] 0.964 | log fold change Tl+ flux (F380Y) -0.0288 | log fold change Tl+ flux (F380Y/beta1) -0.00371 | log fold change Tl+ flux (F380Y/beta2Delta) -0.0136 | log fold change Tl+ flux (F380Y/beta4) 0.00837 | log fold change Tl+ flux [8] 0.0307 | log fold change Tl+ flux (R275C) -0.0571 | log fold change Tl+ flux (R275C/beta1) -0.0108 | log fold change Tl+ flux (R275C/beta4) -0.101 | log fold change Tl+ flux (R275C/Slo1WT/beta2) -0.0217
5440: cell count [7, 11]
